# Source: PubChem BioAssay (NCATS)
# Unmarked numbers belong to inactive results. Records with an inconclusive call do not appear. A call without a number means that no potency is given here. Activity calls are given as the source filed them. Unless noted, calls come from the whole dose curve; as a rule, active = well fitted curve in the direction sought with a large enough effect; inconclusive = small, poorly fitted or top-dose-only effect, or another doubt; inactive = no such curve, though single readings can be large; an effect the other way counts as inactive or inconclusive.
# Assays:
# [1] = Primary qHTS for inhibitors of nuclear receptor binding SET domain protein 2 (NSD2) in an RCH-ACV wild type WT cells (2C) (AID 1645877); note: nearly all actives have a fitted effect of over 70% in size; note: potency is the fitted concentration of half-maximal effect
# [2] = molecular target: Phospholipid hydroperoxide glutathione peroxidase GPX4 (Homo sapiens) (UniProt P36969); assay: Primary qHTS Assay for Inhibitors of Recombinant Selenoprotein Glutathione Peroxidase 4 (GPX4) (AID 1845192); conditions: outcome: dose series up to 50 µM unless noted; note: nearly all actives have a fitted effect of over 65% in size
# Sequence of Phospholipid hydroperoxide glutathione peroxidase GPX4 (Homo sapiens) (P36969 whole entry, looked up): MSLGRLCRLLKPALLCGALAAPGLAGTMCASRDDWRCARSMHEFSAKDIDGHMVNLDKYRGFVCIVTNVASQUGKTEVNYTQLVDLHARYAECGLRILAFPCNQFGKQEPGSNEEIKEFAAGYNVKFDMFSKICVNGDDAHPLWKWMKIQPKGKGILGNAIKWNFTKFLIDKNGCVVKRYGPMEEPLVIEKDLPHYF
# Summary of the method: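 qHTS, GR-coupled: GPX4 200 nM + cpd 30 min RT → GSH 1 mM, NADPH 0.5 mM, GR 100 nM → CHP 0.5 mM start; fluor 340/450 at t0 and t15 min; no-enzyme wells as control.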
# [3] = molecular target: RecQ-like DNA helicase BLM (Homo sapiens) (UniProt P54132); assay: qHTS Validation Assay for Inhibitors of Bloom's syndrome helicase (BLM) (AID 2364); note: potency is the fitted concentration of half-maximal effect
# Sequence of RecQ-like DNA helicase BLM (Homo sapiens) (P54132 whole entry, looked up): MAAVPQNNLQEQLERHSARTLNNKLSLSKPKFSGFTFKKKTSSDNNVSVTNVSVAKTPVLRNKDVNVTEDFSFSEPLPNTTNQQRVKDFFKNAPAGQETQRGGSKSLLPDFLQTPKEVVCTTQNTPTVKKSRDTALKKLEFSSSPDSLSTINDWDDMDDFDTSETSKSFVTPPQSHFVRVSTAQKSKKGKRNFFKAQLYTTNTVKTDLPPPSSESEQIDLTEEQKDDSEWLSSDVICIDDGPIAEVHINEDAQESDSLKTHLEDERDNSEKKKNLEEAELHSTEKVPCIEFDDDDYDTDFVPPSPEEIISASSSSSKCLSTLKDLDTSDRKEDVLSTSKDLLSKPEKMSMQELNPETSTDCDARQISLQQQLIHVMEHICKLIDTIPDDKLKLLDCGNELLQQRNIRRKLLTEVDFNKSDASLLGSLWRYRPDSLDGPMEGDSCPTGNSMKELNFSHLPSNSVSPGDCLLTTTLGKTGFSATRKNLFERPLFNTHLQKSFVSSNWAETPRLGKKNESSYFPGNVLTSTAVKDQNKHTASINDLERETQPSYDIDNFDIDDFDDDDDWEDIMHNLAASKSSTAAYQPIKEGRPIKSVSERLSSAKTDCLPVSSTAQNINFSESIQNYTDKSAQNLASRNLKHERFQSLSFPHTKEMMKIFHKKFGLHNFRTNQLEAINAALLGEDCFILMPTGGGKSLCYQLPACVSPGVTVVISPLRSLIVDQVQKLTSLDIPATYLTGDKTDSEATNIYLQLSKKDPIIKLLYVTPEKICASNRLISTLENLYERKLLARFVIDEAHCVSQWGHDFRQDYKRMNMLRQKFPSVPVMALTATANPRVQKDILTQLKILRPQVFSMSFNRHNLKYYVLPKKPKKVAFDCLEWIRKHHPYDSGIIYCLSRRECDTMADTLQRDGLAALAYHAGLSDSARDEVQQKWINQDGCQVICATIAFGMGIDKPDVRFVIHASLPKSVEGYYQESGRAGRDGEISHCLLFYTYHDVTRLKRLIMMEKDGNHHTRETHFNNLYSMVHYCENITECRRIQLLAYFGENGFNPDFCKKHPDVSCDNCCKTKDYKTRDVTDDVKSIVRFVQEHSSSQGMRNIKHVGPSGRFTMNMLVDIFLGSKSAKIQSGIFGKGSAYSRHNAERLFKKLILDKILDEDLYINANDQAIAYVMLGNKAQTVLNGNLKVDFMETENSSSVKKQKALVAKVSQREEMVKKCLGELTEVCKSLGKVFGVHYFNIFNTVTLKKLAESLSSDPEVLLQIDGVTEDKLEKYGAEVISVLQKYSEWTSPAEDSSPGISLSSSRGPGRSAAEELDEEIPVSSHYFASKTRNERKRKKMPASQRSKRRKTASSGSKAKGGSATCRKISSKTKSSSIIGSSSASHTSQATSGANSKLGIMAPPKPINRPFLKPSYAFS
# Summary of the method: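 BLM 50 nM in 25 mM Tris-HCl pH 8.0, 5 mM NaCl, 2 mM MgCl2, 1 mM DTT, 0.01% Tween-20, 2.5 ug/ml poly(dI-dC); 15 min cpd preinc, RT. Start: 200 nM forked DNA + 2 mM ATP (final). TAMRA read, 2 reads 2 h apart.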
# [4] = molecular target: Lysosomal acid glucosylceramidase (Homo sapiens) (UniProt P04062); assay: Glucocerebrosidase-p2 (AID 348; in the data active = potency below about 10 µM; note: potency is the fitted concentration of half-maximal effect); conditions: purified GBA, blue fluorogenic substrate, 40 min
# Sequence of Lysosomal acid glucosylceramidase (Homo sapiens) (P04062 whole entry, looked up): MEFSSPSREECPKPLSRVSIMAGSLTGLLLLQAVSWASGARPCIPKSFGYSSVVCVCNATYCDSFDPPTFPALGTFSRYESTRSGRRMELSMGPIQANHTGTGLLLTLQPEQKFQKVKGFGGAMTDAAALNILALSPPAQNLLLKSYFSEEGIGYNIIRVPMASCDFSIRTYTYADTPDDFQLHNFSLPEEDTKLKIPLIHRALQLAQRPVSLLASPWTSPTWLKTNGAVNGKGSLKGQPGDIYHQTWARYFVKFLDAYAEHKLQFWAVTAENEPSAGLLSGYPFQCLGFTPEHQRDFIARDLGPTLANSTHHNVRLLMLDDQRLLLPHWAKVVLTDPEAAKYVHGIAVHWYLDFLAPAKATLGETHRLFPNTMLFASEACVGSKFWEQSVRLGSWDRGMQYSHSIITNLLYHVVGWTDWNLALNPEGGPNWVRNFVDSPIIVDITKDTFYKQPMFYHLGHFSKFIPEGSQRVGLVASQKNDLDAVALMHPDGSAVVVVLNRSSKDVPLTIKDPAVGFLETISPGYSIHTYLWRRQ
# Summary of the method: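 Normal human glucocerebrosidase (0.2 nM) with blue fluorogenic substrate (80 uM final) in citrate/phosphate pH 5.9 with 10mM sodium taurocholate, 0.01% tween-20; 40 min RT, NaOH/glycine stop; fluorescence Ex 365/Em 440; AC50 from a titration from 0.6 nM upwards.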
# [5] = AP1 Signaling Pathway (AID 357; active = well fitted curve in either direction with a large enough effect, not every such curve was filed as active;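 note: ME-180 reporter cells stimulated with EGF at its EC50 level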); conditions: ME-180 AP-1-bla reporter, EGF-induced, beta-lactamase ratio, 5 h; at 7.69 µM (top of the series) unless noted
# Summary of the method: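 Titration-series screen for positive or negative modulators of EC50 EGF-induced signaling in ME-180 cells carrying an AP-1-driven beta-lactamase reporter. After 5 hours at 37 degrees Celsius, CCF4 460nm/530nm emission ratio gave %Activity; AC50 values derived.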
# [6] = NFAT Signaling Pathway (AID 444; active = well fitted curve in either direction with a large enough effect, not every such curve was filed as active;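 note: carbachol stimulus at about its EC50 of 1 µM final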); conditions: Jurkat NFAT-bla M1, carbachol, beta-lactamase ratio, 5 h; at 7.69 µM (top of the series) unless noted
# Summary of the method: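 Jurkat cells carrying an NFAT-driven β-lactamase reporter and co-transfected muscarinic M1 receptor were treated with compound plus carbachol (1 uM final, an EC50 level) for 5 h at 37 °C. CCF4 loading followed for 1 h at RT; 460/530 nm ratio gave %activity.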
# [7] = Stat Signaling Pathway (AID 446; active = well fitted curve in either direction with a large enough effect, not every such curve was filed as active;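 note: ME-180 cervical cancer cells given 40 pM IL-6 alongside compound; SIE-controlled beta-lactamase reporter measured as 460/530 nm FRET emission ratio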); conditions: ME-180 (cervical carcinoma) SIE beta-lactamase reporter, IL-6 stimulated, 5 h; at 7.69 µM (top of the series) unless noted
# Summary of the method: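 Compound effects on IL-6-induced STAT reporter activity were measured in ME-180 cells. After overnight culture, cells were co-treated with 40 pM IL-6 for 5 hrs before beta-lactamase substrate loading at room temperature.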
# [8] = molecular target: Glucocorticoid receptor (Homo sapiens) (UniProt P04150); assay: GR-GFP Redistribution (AID 450;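 active = compounds whose dose series gives a full or clear partial fitted curve of increased nuclear translocation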; note: potency is the fitted concentration of half-maximal effect); conditions: U2OS GR-GFP nuclear translocation, laser cytometry, 2 h
# Sequence of Glucocorticoid receptor (Homo sapiens) (P04150 whole entry, looked up, the tested form may be a part): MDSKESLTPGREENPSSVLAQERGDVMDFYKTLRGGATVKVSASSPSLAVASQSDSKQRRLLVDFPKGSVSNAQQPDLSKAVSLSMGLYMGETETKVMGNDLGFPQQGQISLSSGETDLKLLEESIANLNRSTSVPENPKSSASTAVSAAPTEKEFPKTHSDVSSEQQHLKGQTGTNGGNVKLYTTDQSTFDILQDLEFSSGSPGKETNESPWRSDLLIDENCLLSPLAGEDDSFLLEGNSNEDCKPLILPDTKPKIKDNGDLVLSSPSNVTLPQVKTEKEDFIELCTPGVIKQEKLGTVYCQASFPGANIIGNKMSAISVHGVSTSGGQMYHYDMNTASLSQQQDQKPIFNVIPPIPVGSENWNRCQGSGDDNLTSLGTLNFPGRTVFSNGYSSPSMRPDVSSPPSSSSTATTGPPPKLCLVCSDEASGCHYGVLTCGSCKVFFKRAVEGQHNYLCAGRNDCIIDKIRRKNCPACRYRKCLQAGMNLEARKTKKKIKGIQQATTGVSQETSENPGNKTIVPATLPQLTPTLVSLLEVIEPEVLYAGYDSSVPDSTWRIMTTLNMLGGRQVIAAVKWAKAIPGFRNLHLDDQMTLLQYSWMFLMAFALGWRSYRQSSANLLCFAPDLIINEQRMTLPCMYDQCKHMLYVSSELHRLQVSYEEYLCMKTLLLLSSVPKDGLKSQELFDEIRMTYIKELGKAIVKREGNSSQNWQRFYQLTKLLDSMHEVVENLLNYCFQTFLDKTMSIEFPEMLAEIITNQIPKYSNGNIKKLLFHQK
# [9] = molecular target: Glucocorticoid receptor (Homo sapiens) (UniProt P04150); assay: GR-EFC Redistribution (AID 451; calls by dose curve; note: potency is the fitted concentration of half-maximal effect); conditions: CHO-K1 GR-EFC translocation, beta-gal luminescence, 2 h
# Summary of the method: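 CHO-K1 cells stably expressing nuclear-localized β-gal enzyme acceptor and GR fused C-terminally to the enzyme donor fragment; ligand-driven nuclear translocation restores β-gal by complementation. Compounds titrated up to 46 uM final, 2 h at 37 °C; luminescence read.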
# [10] = molecular target: Mitogen-activated protein kinase 10 (Mus musculus) (UniProt Q61831); assay: JNK3 AlphaScreen Assay (AID 530; active = well fitted curve in either direction with a large enough effect, not every such curve was filed as active;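 note: kinase came from lysate of stimulated human HepG2 cells; signal reports phosphorylation of biotinylated GST-cJun 1-79 at Ser73 with 10 µM ATP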)
# Summary of the method: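 Biotinylated GST-cJun(1-79) served as substrate for JNK3 in HepG2 lysates stimulated with IL-1beta and TNF-alpha. ATP was 10 uM final, pH 7.6. Ser73 phosphorylation was quantified by AlphaScreen (680 nm excitation).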
# [11] = molecular target: 3',5'-cyclic-AMP phosphodiesterase 4B (Homo sapiens) (UniProt Q07343); assay: qHTS Assay for Inhibitors of PDE-IV (AID 607; active = well fitted activation curve with a large enough effect in the main read-out, with a control signal flat, not every such curve was filed as active)
# Sequence of 3',5'-cyclic-AMP phosphodiesterase 4B (Homo sapiens) (Q07343 whole entry, looked up): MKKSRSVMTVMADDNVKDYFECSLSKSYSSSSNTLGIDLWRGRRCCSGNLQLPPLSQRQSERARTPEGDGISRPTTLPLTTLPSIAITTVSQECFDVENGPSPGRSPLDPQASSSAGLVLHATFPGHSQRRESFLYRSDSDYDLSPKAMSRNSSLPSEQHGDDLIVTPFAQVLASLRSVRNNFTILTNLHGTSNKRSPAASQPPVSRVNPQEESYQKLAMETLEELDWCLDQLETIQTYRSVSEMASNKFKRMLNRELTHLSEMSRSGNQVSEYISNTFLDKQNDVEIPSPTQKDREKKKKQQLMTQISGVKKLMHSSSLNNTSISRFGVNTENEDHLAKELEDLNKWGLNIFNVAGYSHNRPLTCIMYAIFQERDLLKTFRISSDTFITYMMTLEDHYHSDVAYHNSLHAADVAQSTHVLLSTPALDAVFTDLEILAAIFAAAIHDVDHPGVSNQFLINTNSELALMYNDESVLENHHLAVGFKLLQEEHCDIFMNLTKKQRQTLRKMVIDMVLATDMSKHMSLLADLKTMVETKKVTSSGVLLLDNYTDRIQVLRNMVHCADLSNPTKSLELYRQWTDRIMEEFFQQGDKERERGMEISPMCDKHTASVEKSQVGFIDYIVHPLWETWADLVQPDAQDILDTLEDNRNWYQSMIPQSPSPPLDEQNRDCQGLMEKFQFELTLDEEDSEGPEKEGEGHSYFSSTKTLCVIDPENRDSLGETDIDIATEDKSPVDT
# Summary of the method: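 ACTOne HEK293 cells carry a modified cAMP-gated CNG channel and express endogenous PDE4; plated 1000 cells/well, compounds up to 22.9 uM final. Membrane-potential dye fluorescence (ex 535/em 590) was read; parental cells received 10 uM forskolin + 100 uM RO 20-1724.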
# [12] = molecular target: Endonuclease 4 (Escherichia coli (strain K12)) (UniProt P0A6C1); assay: Counterscreen for APE1 Inhibitors: qHTS Validation Assay for Inhibitors of Endonuclease IV (AID 1708)
# Summary of the method: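 Measured as reaction progress, the fluorescence gain between first and third kinetic reads after adding 50 nM TAMRA/BHQ-2 THF duplex to 2 nM enzyme preincubated 15 min with compound; 2 mM MgCl2, pH 7.5.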
# [13] = molecular target: Cytochrome P450 3A4 (Homo sapiens) (UniProt P08684); assay: qHTS Assay for Activators of Cytochrome P450 3A4 (AID 885); note: nearly all actives have a fitted effect of over 65% in size
# Sequence of Cytochrome P450 3A4 (Homo sapiens) (P08684 whole entry, looked up): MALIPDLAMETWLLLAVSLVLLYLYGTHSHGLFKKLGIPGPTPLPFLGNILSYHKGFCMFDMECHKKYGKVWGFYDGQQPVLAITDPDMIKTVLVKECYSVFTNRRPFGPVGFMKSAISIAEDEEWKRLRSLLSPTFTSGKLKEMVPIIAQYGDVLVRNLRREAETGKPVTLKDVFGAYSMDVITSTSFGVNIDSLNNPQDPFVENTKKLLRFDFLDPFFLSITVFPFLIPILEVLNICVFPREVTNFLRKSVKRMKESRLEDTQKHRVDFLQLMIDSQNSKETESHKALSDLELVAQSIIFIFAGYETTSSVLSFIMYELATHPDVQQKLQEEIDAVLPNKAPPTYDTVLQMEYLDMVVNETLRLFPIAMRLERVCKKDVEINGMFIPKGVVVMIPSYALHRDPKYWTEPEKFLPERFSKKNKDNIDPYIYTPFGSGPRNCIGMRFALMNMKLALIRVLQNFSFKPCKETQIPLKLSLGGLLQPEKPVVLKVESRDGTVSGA
# Summary of the method: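 CYP3A4 activity: Luciferin-PPXE O-dealkylation, 25uM substrate, 200mM KPO4, RT throughout. Read-out is luciferase luminescence; higher values reflect activation.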
structure (smiles),measurement,setting,value
Cc1c(-c2ccc(-c3ccccc3F)cc2)nc2ccc(F)cc2c1C(=O)O,Potency,[1],0.148 µM (active)
same,Potency,[2],inactive
OC[C@H]1O[C@@H](S[C@@H]2O[C@H](CO)[C@H](O)[C@H](n3cc(-c4cccc(F)c4)nn3)[C@H]2O)[C@H](O)[C@@H](n2cc(-c3cccc(F)c3)nn2)[C@H]1O,Potency,[1],inactive
same,Potency,[2],inactive
NS(=O)(=O)c1ccc(S(=O)(=O)Nc2cccc3c(Cl)c[nH]c23)cc1,Potency,[1],0.59 µM (active)
same,Potency,[2],inactive
COc1cccc(-c2c(C)n(Cc3c(F)cccc3C(F)(F)F)c(=O)n(C[C@H](NCCCC(=O)O)c3ccccc3)c2=O)c1F,Potency,[1],inactive
same,Potency,[2],inactive
N.N.N.N.N.N.N.N.N.N.N.N.N.N.O.O.[Cl-].[Cl-].[Cl-].[Cl-].[Cl-].[Cl-].[Ru].[Ru].[Ru],Potency,[3],12.6 µM (active)
COc1ccc([C@@H](O)[C@@H](C)Oc2ccc([C@H]3O[C@H](c4ccc(O[C@H](C)[C@H](O)c5ccc(OC)c(OC)c5)c(OC)c4)[C@H](C)[C@H]3C)cc2OC)cc1OC,Potency,[1],5.25 µM (active)
same,Potency,[2],inactive
CCN(CC)C(=O)Cc1csc(NS(=O)(=O)c2cccc(Cl)c2C)n1,Potency,[1],inactive
same,Potency,[2],inactive
FC(F)(F)c1ccccc1-c1nc(NC2CCNCC2)c2ccccc2n1,Potency,[4],> 11.4 µM
same,"activity change, negative = inhibition",[5],9.18%
same,"activity change, negative = inhibition",[6],7.17%
same,"activity, negative = inhibition",[7],1.97%
same,Potency,[8],> 46 µM
same,Potency,[9],> 46 µM
same,outcome,[10],inactive
same,Potency,[11],inactive
Nc1nc(SCc2ccc([N+](=O)[O-])cc2)c2ncn([C@@H]3O[C@H](CO)[C@H](O)[C@H]3O)c2n1,outcome,[12],inactive
CCOc1cc(/C=C2/C(=O)N(c3ccccc3)N=C2C)cc(Cl)c1OCC(=O)OC,Potency,[1],inactive
same,Potency,[2],inactive
CC(C)(O)CS(=O)(=O)Nc1ccc2c(c1)CCN(C(=O)COc1cccnc1)C2,Potency,[1],0.0332 µM (active)
same,Potency,[2],inactive
Cn1c(=O)c(CCc2ccccc2)nc2cnc(OCc3ccccc3)nc21,"activity change, negative = inhibition",[5],-26%
same,"activity change, negative = inhibition",[6],-3.3%
same,"activity, negative = inhibition",[7],-13%
same,Potency,[8],> 9.22 µM
same,Potency,[9],> 46 µM
same,outcome,[10],inactive
same,Potency,[11],inactive
CC(=O)N1CCN(c2ccc(NC(=O)Cc3cnc(-c4ccnc(F)c4)c(C)c3)nc2)CC1,Potency,[1],inactive
same,Potency,[2],inactive
O=C([O-])C[O-].[Pt+2],Potency,[1],inactive
same,Potency,[2],inactive
[2H]c1nc(C)nc([2H])c1-c1cc(NC[C@@H](C)c2cccc3c(C(=O)NC)ccnc23)ncn1,Potency,[1],inactive
same,Potency,[2],inactive
O=c1cnc2cnc(N3CCNCC3)nc2n1Cc1ccc(F)cc1,Potency,[4],> 11.4 µM
same,"activity change, negative = inhibition",[5],-15.8%
same,"activity, negative = inhibition",[7],-2.57%
same,Potency,[8],> 9.22 µM
same,Potency,[9],> 46 µM
same,outcome,[10],inactive
same,Potency,[11],inactive
same,Potency,[13],inactive
